Screening results as filed in PubChem.
A selection: hits, their analogues and other compounds. The true share with any hit is near 2.4%.
WRN inhibitor: WRN helicase (human) inhibition; WRN helicase unwinding, fluorescent forked duplex, kinetic; Potency, µM (series often up to 114 µM), inactives show at the highest dose activity change, negative = inhibition, actives largely listed as inhibitors; actives 0.46% (n = 360,000); note: % is set by controls: 0 for no effect and ±100 for the full control effect; nearly all actives have a fitted effect of over 55% in size
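Fluorescence dequenching readout, ex 525 nm/em 598 nm, kinetic mode: forked duplex DNA (100 nM final) with adjacent fluorophore and quencher unwound by WRN (20 nM final) with 2 mM ATP. Compound preincubation 15 min, room temperature.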
FEN1 inh: blocks human flap endonuclease 1 | P39748 | Potency, µM (highest dose often 114 µM), inactives show at the highest dose activity change, negative = inhibition, hits mostly inhibitors | Recombinant FEN1 flap cleavage, fluorescence, 15 min | AID 588795 | actives 0.35% (n = 390,000); note: % is set by controls: 0 for no effect and ±100 for the full control effect; nearly all actives have a fitted effect of over 65% in size
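Enzyme 10 nM, 15 min RT preincubation with compound; start with substrate 50 nM final; reads at 0 and 15 min; qHTS titration, four-parameter Hill fit.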
POLB inh: inhibitors of human DNA polymerase beta. P06746. AID 485314. Potency, µM (highest dose often 114 µM), for inactives: top-dose activity change, negative = inhibition, hits mostly inhibitors. actives 1.3% (n = 340,000). Pol beta primer extension/strand displacement, fluorescence kinetic; note: % is set by controls: 0 for no effect and ±100 for the full control effect
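Homogeneous kinetic assay of primer extension and strand displacement by 10 nM Pol beta, preincubated 15 min at room temperature with compound before 50 nM substrate (final) was added. Read at 0 and 10 min; four-parameter Hill fit.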
Pol iota inh: inhibitors of human DNA polymerase iota; Pol iota fluorescent replication assay, 10 min; Potency, µM (doses to about 115 µM), without a hit: at the top dose activity, negative = inhibition, most hits filed as inhibitors; actives 1% (n = 390,000)
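Fluorescent replication assay read twice, at 0 min and 10 min after adding 50 nM (final) substrate. Enzyme (10 nM) and compounds were first incubated 15 min at room temperature; enzyme-free buffer wells were negative controls.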
POLK inh: inhibitors of human DNA polymerase kappa; Q9UBT6; purified Pol kappa, fluorescent DNA synthesis assay, 10 min; Potency, µM (titrated, usually from 107 µM), inactives show at the highest dose activity, negative = inhibition, actives largely listed as inhibitors; actives 0.53% (n = 400,000); AID 588579; note: % is set by controls: 0 for no effect and ±100 for the full control effect
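Kinetic fluorescence readout at 0 and 10 min followed reaction start with substrate at 50 nM final. Beforehand, enzyme (10 nM Pol kappa) stood 15 min with compound at room temperature; buffer-only wells were negative controls.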
POLH inh: blocks human DNA polymerase eta activity; recombinant Pol eta, fluorescent DNA replication assay; Potency, µM (top dose mostly 114 µM), for inactives: at the highest dose activity change, negative = inhibition, hits mostly inhibitors; actives 1.2% (n = 390,000); note: % is set by controls: 0 for no effect and ±100 for the full control effect
Target sequence (Q9Y253 whole entry, looked up): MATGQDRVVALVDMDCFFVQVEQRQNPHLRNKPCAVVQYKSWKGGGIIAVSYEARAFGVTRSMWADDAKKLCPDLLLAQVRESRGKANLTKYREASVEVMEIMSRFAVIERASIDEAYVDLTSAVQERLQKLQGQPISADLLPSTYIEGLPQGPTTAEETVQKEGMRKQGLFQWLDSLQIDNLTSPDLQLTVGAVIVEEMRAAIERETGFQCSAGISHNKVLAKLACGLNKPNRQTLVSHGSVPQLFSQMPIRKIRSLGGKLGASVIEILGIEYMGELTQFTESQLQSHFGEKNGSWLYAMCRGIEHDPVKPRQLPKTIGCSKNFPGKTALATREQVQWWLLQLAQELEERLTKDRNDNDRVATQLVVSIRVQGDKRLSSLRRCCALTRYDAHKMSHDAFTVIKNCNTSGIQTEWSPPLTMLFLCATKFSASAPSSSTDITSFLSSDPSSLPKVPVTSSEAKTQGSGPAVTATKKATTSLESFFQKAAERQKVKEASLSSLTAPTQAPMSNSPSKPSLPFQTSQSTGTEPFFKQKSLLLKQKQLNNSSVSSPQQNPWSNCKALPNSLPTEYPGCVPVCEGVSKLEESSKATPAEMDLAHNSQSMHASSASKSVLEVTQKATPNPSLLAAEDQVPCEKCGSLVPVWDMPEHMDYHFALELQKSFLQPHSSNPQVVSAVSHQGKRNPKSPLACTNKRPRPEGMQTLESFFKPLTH
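Pol eta (10 nM) was preincubated with compounds for 15 min at room temperature, after which fluorescent replication substrate (50 nM final) was added to start the reaction. Fluorescence was read kinetically at 0 and 10 min.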
* = called active by the depositor; [ ] = remark or other dose. Calls come from the whole dose curve; as a rule, active = well fitted curve in the direction sought with a large enough effect; inconclusive = small, poorly fitted or top-dose-only effect, or another doubt; inactive = no such curve, though single readings can be large; an effect the other way counts as inactive or inconclusive. Potency is the fitted concentration of half-maximal effect.

Screening O[N+]1=CC=CCC1=S.On1ccccc1=S.[Zn] returned POLK inh -3.5%[60.1 µM].
Screening COc1ccc(N(C(=O)Cc2cccs2)C2C=CS(=O)(=O)C2)cc1 (stereo not given) returned WRN inhibitor inconclusive, FEN1 inh 6.7%, POLB inh 15.8µM*, Pol iota inh inconclusive, POLK inh -32.1% and POLH inh inconclusive.
For O=C1c2c(O)cc(O)cc2O[C@@]12c1c(cc(O)c3c1O[C@H](c1ccc(O)cc1)[C@@H](O)C3)O[C@@H]2c1ccc(O)cc1 the results were WRN inhibitor -10.1%[11.6 µM], FEN1 inh 50.1µM*, POLB inh -10.7%, Pol iota inh inconclusive, POLK inh inconclusive and POLH inh -19.3%.
Screening CC[N+]1(CC(=O)c2ccc(Cl)cc2)CCCCC1 returned FEN1 inh -2.7%, Pol iota inh 28.4% and POLK inh -20.4%.
For CC1C(=O)N2CCCc3cc(S(=O)(=O)Nc4ccc(Br)cc4F)cc1c32 (stereo not given) the results were FEN1 inh -13.4%, POLB inh 17.7%, Pol iota inh -2.8%, POLK inh -4.4%[60.1 µM] and POLH inh -5.6%.
`COc1ccc2c3c(c(=O)oc2c1)C1O[C@](c2ccsc2)(Cc2cc(C#N)ccc21)O3` gave POLB inh 3.16µM*.
Cn1cc(C(=O)NCCN2CCN(c3cccc(Cl)c3)CC2)c2c3ccccc3n(C)c2c1=O was read as WRN inhibitor -9.9%, FEN1 inh 2.1%, POLB inh 18.5%, Pol iota inh 100µM*, POLK inh inconclusive and POLH inh inconclusive.
Screening CCC(CC)C(=O)Nc1ccccc1C(=O)OCc1cc(=O)n2nc(C3CCCCC3)sc2n1 returned FEN1 inh -1.7%, POLB inh 14.5%, Pol iota inh 12.3%, POLK inh -5.6%[60.1 µM] and POLH inh -17.8%.
For CCOc1ccc(CCNC(=O)c2nc(-c3cccc(F)c3)n3c2CCCCC3)cc1OCC the results were FEN1 inh -12.4%, POLB inh 3.9%, Pol iota inh inconclusive, POLK inh 89.1µM* and POLH inh -20.6%.
Cc1cc(=O)oc2cc(OCC(O)CN3CCN(c4ccc(F)cc4)CC3)ccc12 (stereo not given) was read as WRN inhibitor 3.4%[57.1 µM], FEN1 inh -6.9%, POLB inh -0.2%, Pol iota inh 31.9%, POLK inh -4.1% and POLH inh -8.3%.
For O=S1(=O)CCOC[C@H](c2ccccc2)N1Cc1ccc(Cl)cc1Cl the results were FEN1 inh -27.0%, Pol iota inh -3.9% and POLK inh -10.3%.
Screening Cc1cc(C)cc(NC(=O)C(NS(=O)(=O)c2cccc3nsnc23)c2ccccc2)c1 (stereo not given) returned FEN1 inh inconclusive, POLB inh 3.3%, Pol iota inh 189.3%, POLK inh -18.5% and POLH inh -4.4%.
For Cc1nc(N2CCN(C(=O)c3ccco3)CC2)c(C#N)c2c1CCCC2 the results were WRN inhibitor -5.3%, FEN1 inh -2.9%, POLB inh 0.6%, Pol iota inh 79.7%, POLK inh -13.2% and POLH inh -11.2%.
Screening CCN(CC)c1ccc(N=Cc2ccc([N+](=O)[O-])o2)cc1 returned WRN inhibitor inconclusive, FEN1 inh -23.8%, POLB inh inconclusive, Pol iota inh 15.8µM*, POLK inh inconclusive and POLH inh inconclusive.
`Cc1cccc(-n2c3nc(=O)[nH]c(=O)c-3cc3ccc(Cl)cc32)c1C` gave FEN1 inh -16.5%, POLB inh 22.0%, Pol iota inh -10.0%, POLK inh -17.1% and POLH inh 1.9%.
`Oc1ccc(N=Cc2ccc(-c3cccs3)s2)cc1` gave WRN inhibitor 50.1µM*, FEN1 inh inconclusive, POLB inh inconclusive, Pol iota inh inconclusive, POLK inh -34.2% and POLH inh 31.6µM*.
Screening O=C(C1CCCCC1)N1CCCc2ccccc21 returned WRN inhibitor 3.2%, FEN1 inh 6.3%, POLB inh 89.1µM*, Pol iota inh 14.0%, POLK inh -4.1% and POLH inh -18.9%.
O=[N+]([O-])c1cccc(S(=O)(=O)N2CCN(c3nc(-c4ccccc4)nc4ccccc34)CC2)c1 was read as FEN1 inh -10.3%, Pol iota inh -1.4% and POLK inh -13.4%.
For O=C(NCCc1ccccc1)C(c1cccs1)N(C(=O)c1csnn1)C1CC1 (stereo not given) the results were WRN inhibitor 7.8%, FEN1 inh -7.3%, POLB inh 20.7%, Pol iota inh 89.1µM*, POLK inh -6.6% and POLH inh -1.2%.
For O=C(CCCN1C(=O)/C(=C/c2cccs2)SC1=S)Nc1ccccn1 the results were WRN inhibitor 3.0%, FEN1 inh 15.2%, POLB inh -25.2%, Pol iota inh -12.6%, POLK inh -1.5% and POLH inh -18.7%.
`C/C=C\C=C/C(=O)Nc1cccc(C2=NOC3(C2)C[C@@H](C(N)=O)N(C(=O)/C=C/CC)C3)c1` (stereo not given in full) gave WRN inhibitor inconclusive, FEN1 inh -14.3%, POLB inh 5.2%, Pol iota inh 28.2µM*, POLK inh inconclusive and POLH inh 22.4µM*.
Screening O=C(CSc1ccccc1)N1CCN(S(=O)(=O)c2ccccc2F)CC1 returned WRN inhibitor 4.8%[11.6 µM], FEN1 inh 4.0%, POLB inh 44.7µM*, Pol iota inh 50.1µM*, POLK inh -39.3% and POLH inh inconclusive.
For Cc1[nH]n(-c2ccccc2)c(=O)c1C=Nc1ccc(S(=O)(=O)N=C(N)N)cc1 the results were WRN inhibitor -5.8%[11.6 µM], FEN1 inh 6.2%, POLB inh 20.8%, Pol iota inh 50.1µM*, POLK inh 5.7% and POLH inh inconclusive.
For Cc1[nH][nH]c(=O)c1C(c1c(C)[nH][nH]c1=O)c1cn(Cc2ccccc2Cl)c2ccccc12 the results were WRN inhibitor -32.3%, FEN1 inh -30.1%, POLB inh -15.5%, Pol iota inh 5.62µM*, POLK inh -15.0% and POLH inh inconclusive.
`CN(C)CCCNc1oc(/C=C/c2ccc(F)cc2)nc1C#N` gave FEN1 inh 6.1%, POLB inh 1.1%, Pol iota inh 35.0% and POLK inh -14.0%.
CCSS(=O)(=O)c1cccc2cccnc12 was read as WRN inhibitor 31.6µM*, FEN1 inh -31.7%, POLB inh 1.5%, Pol iota inh -2.0%, POLK inh -6.0% and POLH inh 0.1%.
Cc1ccc2c(=O)cc(CSc3ccccc3)[nH]c2c1C was read as FEN1 inh -17.4%, POLB inh 33.9%, Pol iota inh -22.0%, POLK inh -9.9%[60.1 µM] and POLH inh -2.6%.
